HT1080-NT tox: qHTS for induction of synthetic lethality in tumor cells producing 2HG: qHTS for the HT-1080-NT fibrosarcoma cell line; Potency, µM (highest dose often 46.1 µM), for inactives: at the top dose activity, negative = less viability, hits mostly cytotoxic; 1.6% of 360,000 active; AID 686970, 2013; HT-1080-NT fibrosarcoma viability, CellTiter-Glo ATP luminescence, 48 h;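 also: NT is the 2HG producing partner of a matched IDH1 knockdown line; 0% = DMSO-treated cells and -100% = media-only wells without cells; nearly all actives have a fitted effect of over 55% in size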
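Fibrosarcoma NT cells, 750 per well in 5% FBS RPMI, were exposed to compound for 48 hours. Viability: CellTiter-Glo luminescence.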
KB-3-1 tox: qHTS assay for MDR1-selective chemotherapeutics: Primary screen using the parental adenocarcinoma cell KB-3-1. 1.4% of 400,000 active. Potency, µM (highest dose often 46.1 µM), hits mostly cytotoxic. KB-3-1 viability, CellTiter-Glo ATP luminescence, 72 h; also: nearly all actives have a fitted effect of over 60% in size
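Cytotoxicity measured as CellTiter-Glo luminescence after 72 h at 37 C. Compound titrations were pinned onto drug-naive KB-3-1 parental adenocarcinoma cells grown in DMEM with 10% FBS, and normalized data fitted to concentration-response curves.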
HT1080 IDH1KD tx: qHTS for induction of synthetic lethality in tumor cells producing 2HG: qHTS for the HT-1080-IDH1KD cell line; HT-1080 IDH1 knockdown viability, ATP luminescence, 48 h; 2% of 360,000 active; Potency, µM (highest dose often 46.1 µM), for the others: top-dose activity, negative = toxicity, usual class: cytotoxic; AID 686971, 2013;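 also: 0% = DMSO wells and -100% = cell-free medium wells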
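Using the IDH1-knockdown HT-1080 line run in the same batch and compound series as the NT line, viability after 48 h at 37 °C was determined by CellTiter-Glo luminescence and expressed as % activity.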
TDP1 cell noCPT: qHTS for Inhibitors of human tyrosyl-DNA phosphodiesterase 1 (TDP1): qHTS in cells in absence of CPT; DT40 Tdp1-/- hTDP1 cells, no CPT, ATP luminescence, 48 h; Potency, µM (top dose mostly 46.2 µM), for the others: top-dose activity change, negative = growth inhibition, hits mostly inhibitors; 15% of 420,000 active; AID 686978, 2013; also: nearly all actives have a fitted effect of over 55% in size
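No-CPT arm: Tdp1-/-;hTDP1 DT40 cells (400/well) plus compounds, incubated ≥48 hr at 37 °C. Readout CellTiter-Glo luminescence.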
DT40 TDP1 CPT: qHTS for Inhibitors of human tyrosyl-DNA phosphodiesterase 1 (TDP1): qHTS in cells in presence of CPT; chicken DT40 Tdp1-/-;hTDP1 cells + 20 nM CPT, ATP luminescence, 48 h; Potency, µM (top dose mostly 46.2 µM), for inactives: at the highest dose activity change, negative = growth inhibition, actives largely listed as inhibitors; 12% of 420,000 active; also: nearly all actives have a fitted effect of over 55% in size
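Chicken DT40 Tdp1-/- cells stably complemented with human TDP1 were seeded at 400 cells/well in medium containing 20 nM camptothecin, exposed to pin-transferred compounds, and grown at 37 °C for at least 48 hr. Viability was read as ATP luminescence.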
KB-V1 MDR tox: qHTS assay for MDR1-selective chemotherapeutics: Primary screen using the drug-selected MDR subline cells KB-V1. KB-V1 MDR cells viability, CellTiter-Glo, 72 h. Potency, µM (top dose mostly 46.1 µM), hits mostly cytotoxic. 3.4% of 400,000 active. AID 1347076, 2019; also: nearly all actives have a fitted effect of over 60% in size
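Readout: CellTiter-Glo luminescence, 10 min after addition. Cells: KB-V1 MDR subline, 72 h at 37 degrees C with compound. Analysis: corrected, normalized data fitted to concentration-effect curves.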
* = called active by the depositor; i = inactive; ? = inconclusive; · = no result given; [ ] = another dose, or the depositor's remark. Rows were chosen to be rich in hits. Some 19% of all compounds tested hit in one or more screens of this group. Calls follow the shape of the dose curve; as a rule, active = well fitted curve in the direction sought with a large enough effect; inconclusive = small, poorly fitted or top-dose-only effect, or another doubt; inactive = no such curve, though single readings can be large; an effect the other way counts as inactive or inconclusive. Unless noted, % is scaled to controls: 0 for no effect and ±100 for the full control effect; potency is read from the fitted curve at half-maximal effect.

SMILES | HT1080-NT tox | KB-3-1 tox | HT1080 IDH1KD tx | TDP1 cell noCPT | DT40 TDP1 CPT | KB-V1 MDR tox
O=[N+]([O-])c1cccc(CN2CCCCCC2)c1 | 0% | i | 0% | -8% | 0% | i
O=C(O)COc1ccccc1/C=N/NC(=O)CSc1nnc(SCc2ccccc2)s1 | -2% | i | -6% | -24% | ? | i
Cc1c(C(=O)Nc2ccc(F)cc2)oc2ccc(S(=O)(=O)N3CCC4(CC3)OCCO4)cc12 | ? | i | -18% | 22µM* | 16µM* | ?
CCCCCCCCN1C(=O)[C@H](CC(=O)N2CCSCC2)C[C@@]2(C(=O)OC)CC(C)(C)CC=C12 | ? | i | ? | 16µM* | ? | ?
CCC(C(=O)NC1CCCCC1)n1c(SCc2cccc(F)c2)nc2ccncc21 (configuration not stated) | ? | i | 5% | ? | ? | i
O=C1NC(=Nc2ccccc2)S/C1=C\c1cccs1 | 4% | i | -5% | ? | ? | i
CCc1c(C)nc2ncnn2c1NCCc1ccc(OC)cc1 | 6.3µM* | 5.6µM* | 3.5µM* | 3.5µM* | 2.8µM* | ?
O=C(C1COc2ccccc2O1)N1CCN(c2nc3c(F)cc(F)cc3s2)CC1 (configuration not stated) | 0% | i | 0% | 15µM* | 21µM* | ?
Cc1cc(C)cc(NC(=O)C2CCCN(c3nc(C)cc(C)n3)C2)c1 (configuration not stated) | 1% | i | -5% | -13% | -2% | i
CS(=O)(=O)N(CC(=O)NCc1ccco1)c1cccc([N+](=O)[O-])c1 | 0% | i | -5% | -8% | -10% | i
CCCn1c(NCc2ccco2)nc2ccccc21 | 1% | i | -22% | 0% | 10% | 21µM*
CCN1C(=O)[C@@H]2[C@@H](c3ccc(SC4CCCCC4)cc3)N3CCC[C@@]3(C(=O)OC)[C@@H]2C1=O | -1% | ? | 8% | 21µM* | ? | i
CCN(CC)S(=O)(=O)c1cc(C)ccc1NC(=S)Nc1cccnc1 | -12% | i | -18% | ? | ? | i
CC1=C(C(=O)Nc2ccccc2)C(c2ccc[nH]2)n2ncnc2N1 (configuration not stated) | · | ? | · | ? | ? | i
CCO[C@H]1OC(C(=O)NC2CC2)=C[C@@H](C2CCCCC2)[C@@H]1CCCO | 4% | i | 1% | 23µM* | 21µM* | i
CCCN(c1ccc(OCC)cc1)S(=O)(=O)c1ccc2c(c1)NC(=O)CO2 | -4% | ? | -15% | 12% | -12% | 1.6µM*
CN1CCN(c2ccc(CNS(=O)(=O)Cc3cccc(C(F)(F)F)c3)cc2)CC1 | 18µM* | ? | -22% | 3.7µM* | 6.5µM* | ?
CC1(C(=O)NC2CCN(Cc3ccccc3)CC2)CCN1Cc1ccc(OC(F)(F)F)cc1 (configuration not stated) | ? | i | -24% | ? | ? | ?
CCc1cccc(NC(=O)C2CCCN(S(=O)(=O)c3cccs3)C2)c1 (configuration not stated) | ? | i | -27% | 13µM* | 16µM* | ?
C[C@H](CO)N1C[C@H](C)[C@@H](CN(C)C(=O)NC2CCCCC2)Oc2c(NS(=O)(=O)c3ccc(F)cc3)cccc2C1=O | 3% | i | -3% | ? | -23% | i
CCc1ccccc1Nc1cc(C(=O)NCc2ccc(C)cc2)c2ccccc2n1 | · | i | · | ? | 21µM* | i
